TDP1 block: qHTS Assay for Inhibitors of Tyrosyl-DNA Phosphodiesterase (TDP1). Tyrosyl-DNA phosphodiesterase 1 (Homo sapiens), Q9NUW8. recombinant TDP1, AlphaScreen DNA substrate cleavage. Potency, µM (top dose mostly 130 µM), most hits filed as inhibitors. 0.28% of 350,000 active. AID 485290, 2010; also: nearly all actives have a fitted effect of over 40% in size
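Tdp1 1 nM final; 15 min RT w/ cpd; substrate 15 nM, 5 min; beads 10 ug/ml, 10 min; AlphaScreen read. Neg ctrl: no enzyme.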
POLB inh: qHTS Assay for Inhibitors of DNA Polymerase Beta; P06746; Pol beta primer extension/strand displacement, fluorescence kinetic; Potency, µM (doses to about 114 µM), hits mostly inhibitors; 1.3% of 340,000 active; AID 485314, 2010
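Preincubation: enzyme (10 nM) with compound, 15 min, RT. Reaction: substrate added to 50 nM final. Reads: 0 and 10 min. Analysis: normalized, Hill fit.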
Pol iota inh: qHTS for Inhibitors of Polymerase Iota; DNA polymerase iota (Homo sapiens), Q9UNA4; Pol iota fluorescent replication assay, 10 min; Potency, µM (titrated, usually from 115 µM), most hits filed as inhibitors; 1% of 390,000 active
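Pol iota at 10 nM preincubated 15 min with compounds at room temperature; reaction started with fluorescent substrate, 50 nM final. Fluorescence read kinetically at 0 and 10 min; buffer-only wells as negative control.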
FEN1 inh: qHTS Assay for the Inhibitors of Human Flap endonuclease 1 (FEN1); P39748; Recombinant FEN1 flap cleavage, fluorescence, 15 min; 0.35% of 390,000 active; AID 588795, 2011; Potency, µM (doses to about 114 µM), usual class: inhibitors; also: nearly all actives have a fitted effect of over 65% in size
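Steps: FEN1 (10 nM) dispensed; compound added by pin tool; 15 min at room temperature; substrate added to 50 nM final; reads at 0 min and 15 min; data normalized and fitted (four-parameter Hill).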
Pol kappa inh: qHTS for Inhibitors of Polymerase Kappa | purified Pol kappa, fluorescent DNA synthesis assay, 10 min | DNA polymerase kappa (Homo sapiens), Q9UBT6 | AID 588579, 2011 | Potency, µM (top dose mostly 107 µM), most hits filed as inhibitors | 0.53% of 400,000 active
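Fluorescent qHTS in 1536-well format: enzyme (10 nM) and compound sat 15 min at room temperature before 50 nM substrate (final) was added. Signal taken at 0 and 10 min; no-enzyme buffer wells were negative controls.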
POLH inh: qHTS for Inhibitors of Polymerase Eta | DNA polymerase eta (Homo sapiens), Q9Y253 | recombinant Pol eta, fluorescent DNA replication assay | Potency, µM (series often up to 114 µM), usual class: inhibitors | 1.2% of 390,000 active | AID 588591, 2011
Target sequence (Q9Y253 whole entry, looked up): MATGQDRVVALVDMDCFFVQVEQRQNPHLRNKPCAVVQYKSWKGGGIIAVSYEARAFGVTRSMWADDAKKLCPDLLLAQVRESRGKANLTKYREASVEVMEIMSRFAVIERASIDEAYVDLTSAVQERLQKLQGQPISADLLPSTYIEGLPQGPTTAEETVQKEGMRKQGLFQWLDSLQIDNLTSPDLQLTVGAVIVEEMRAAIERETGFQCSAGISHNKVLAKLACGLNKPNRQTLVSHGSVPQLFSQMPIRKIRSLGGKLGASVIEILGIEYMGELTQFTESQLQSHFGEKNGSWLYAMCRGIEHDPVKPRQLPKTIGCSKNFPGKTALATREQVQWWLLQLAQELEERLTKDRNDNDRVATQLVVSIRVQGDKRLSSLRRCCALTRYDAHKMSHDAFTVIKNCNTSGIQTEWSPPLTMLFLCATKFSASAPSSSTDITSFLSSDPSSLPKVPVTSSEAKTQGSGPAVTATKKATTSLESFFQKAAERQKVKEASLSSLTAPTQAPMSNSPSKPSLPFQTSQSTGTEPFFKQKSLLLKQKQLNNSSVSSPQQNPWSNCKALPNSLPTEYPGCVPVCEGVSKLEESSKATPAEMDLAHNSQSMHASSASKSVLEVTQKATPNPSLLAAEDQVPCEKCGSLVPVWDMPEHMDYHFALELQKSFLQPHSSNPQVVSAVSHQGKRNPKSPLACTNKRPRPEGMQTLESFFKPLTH
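Pol eta at 10 nM preincubated with compounds 15 min at room temperature; reaction started with fluorescent substrate (50 nM final) and read kinetically at 0 and 10 min.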
Hits are given with their value; . = inactive; ? = inconclusive; / = no result given; [ ] = dose if it differs, or a comment. Compounds with a hit are over-represented: about 2.4% of the library has one in this group of screens. Calls follow the shape of the dose curve; as a rule, active = well fitted curve in the direction sought with a large enough effect; inconclusive = small, poorly fitted or top-dose-only effect, or another doubt; inactive = no such curve, though single readings can be large; an effect the other way counts as inactive or inconclusive.

SMILES | TDP1 block | POLB inh | Pol iota inh | FEN1 inh | Pol kappa inh | POLH inh
O=C(c1ccc(Cl)c(S(=O)(=O)Nc2ccccc2C(=O)N2CCc3ccccc3C2)c1)N1CCc2ccccc2C1 | . | . | . | . | . | 40µM
O=C(O)c1ccc(N/N=C/c2ccc(-c3cccc(Cl)c3)o2)cc1 | . | ? | ? | ? | . | 79.4µM
C=C1C=C(C(F)F)n2ncc(C(=O)NCc3ccc(Cl)cc3Cl)c2N1 | / | / | . | . | . | /
CCOC(=O)C1=C(C)OC(=Cc2ccccc2)C1=O | / | / | / | / | / | .
CCCCCCCCCCC(C)(C)C(=O)Nc1c(OC)cc(OC)cc1OC | . | / | ? | . | ? | /
O=C1NC(=S)SC1=Cc1cc(Br)ccc1O | / | / | ? | ? | . | 50.1µM
Cn1c(SCC(=O)NCc2ccco2)nnc1-c1cccc(NC(=O)c2ccccc2)c1 | / | / | . | . | . | /
COc1ccc(/C=N/NC(=O)C(O)(c2ccccc2)c2ccccc2)cc1OC | . | 14µM | . | . | . | .
O=C1Cc2cccc(=O)c(O)c2C(=O)O1 | / | / | / | / | / | 8.9µM
O=C(c1ccc(Cl)c(S(=O)(=O)N2CCCCCC2)c1)N1CCCCC1 | . | . | . | . | . | .
CCc1ccc(N=C2NC(=O)/C(=C/c3ccc(OCC(=O)O)c(OC)c3)S2)cc1 | / | 20µM | ? | ? | . | .
O=C(OCC(=O)N1CCN(c2ccccc2)CC1)c1ccc2ncsc2c1 | / | 89.1µM | ? | . | . | ?
Cc1cccc(/C=C/C(=O)c2ccc([N+](=O)[O-])o2)c1 | . | / | 11µM | . | . | ?
CC(C)c1cccc(-c2ccc3c(c2)S(=O)(=O)c2cccc(C(=O)NCc4ccccc4Cl)c2C3=O)c1 | . | / | . | . | . | .
N=C1S/C(=C\c2cccc3ccccc23)C(=O)N1c1ccc(F)cc1 | . | . | . | . | . | ?
COc1cccc(C2c3c(ncn(-c4ccc5c(c4)OCO5)c3=N)Oc3ccc4ccccc4c32)c1 (configuration not stated) | . | / | / | / | / | /
COc1ccc(Br)cc1CNC(=O)Cn1ncn2nc(-c3cccs3)cc2c1=O | . | . | . | . | . | .
CC(C)N1CCc2c(sc(NC(=O)c3nc4ccccc4s3)c2C(N)=O)C1 | . | . | . | . | . | .
CC/C(C)=N/Nc1nc(-c2cc3cccc(OC)c3oc2=O)cs1 | . | . | 50.1µM | . | ? | 50.1µM
Cc1ccc2c(CC(=O)NNC(=O)c3ccncc3)coc2c1 | / | / | ? | . | . | 40µM
CCCCCCc1cc2cc(-c3nnc(-c4ccccc4O)o3)c(=O)oc2cc1O | . | ? | ? | . | . | 1.78µM
COc1ccc(CC(=O)OCC(=O)NCc2ccco2)cc1OC | . | / | . | . | . | .
CO[C@]1(NC(=O)C2SC(=C(C(N)=O)C(=O)O)S2)C(=O)N2C(C(=O)O)=C(CSc3nnnn3C)CS[C@H]21 (some centres not stated) | / | / | / | / | .[19.4 µM] | /
O=C(O)c1cc(-c2ccc(/C=c3\sc4nc5ccc(Br)cc5n4c3=O)o2)ccc1Cl | / | 1.6µM | / | / | / | /
COc1ccc(/C(C)=N/NC(=O)CNC(=O)/C=C\c2ccco2)cc1 | . | 25.1µM | 50.1µM | . | . | .
Cc1ccc(N=Cc2cc(Cc3ccccc3Cl)cc([N+](=O)[O-])c2O)c(O)c1 | . | 15.8µM | ? | . | . | 50.1µM
CC[n+]1c(/C=C/c2ccc(OC)c(OC)c2)ccc2ccccc21 | / | ? | . | . | . | .
COc1ccc(N2CCN(C(=O)c3c(C)oc4ncnc(N5CCCCC5)c34)CC2)cc1 | . | . | ? | . | . | .

High-throughput results deposited in PubChem by National Center for Advancing Translational Sciences (NCATS).
